This is an account of results in paper PMC7862700, “An all-to-all approach to the identification of sequence-specific readers for epigenetic DNA modifications on cytosine”.

Assay in all cases: DAPPL (digital affinity profiling via proximity ligation, sequencing); 10 mM Tris-HCl pH 7.5, 50 mM NaCl, 1 mM DTT, 4% glycerol, room temperature, 30 min; GST-TFs on glutathione beads, 16-mer random dsDNA library, 0.1% formaldehyde crosslink after washing; high values mean tight binding
The target in one experiment is T1, FEV (Homo sapiens, UniProt Q99581 1-238).
T1 sequence: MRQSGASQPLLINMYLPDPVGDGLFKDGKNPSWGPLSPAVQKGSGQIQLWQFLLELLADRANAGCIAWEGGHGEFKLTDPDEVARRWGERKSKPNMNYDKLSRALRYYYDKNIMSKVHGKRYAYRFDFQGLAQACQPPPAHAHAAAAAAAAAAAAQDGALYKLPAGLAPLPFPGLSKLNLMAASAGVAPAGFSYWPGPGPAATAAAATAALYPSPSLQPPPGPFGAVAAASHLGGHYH
To be noted: protein: recombinant; tags: N-terminal GST; dsDNA, one strand shown. The gist of the method:
(§1)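 In yeast, human transcription factors were expressed with a GST fusion, then pulled down on glutathione beads and given DNA barcodes. Pooled with a tag-only sample, they were exposed to 200 nmole of a 16-mer random double-stranded DNA library (Tris/NaCl/DTT/glycerol buffer, room temperature, 30 min), washed, crosslinked with 0.1% formaldehyde, proximity-ligated using BsaI/T4 ligase for 1 h at 37 °C, PCR-amplified and read on an Illumina NextSeq500. Each hexamer's frequency of reads for a factor, divided by the matching frequency for the tag-only sample, gives the binding signal.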

For another experiment, the target named is ETV5 (Homo sapiens, UniProt P41161 1-510). To be noted: protein: recombinant; tags: N-terminal GST; dsDNA, one strand shown. The gist of the method:
as §1

A further experiment addresses HSF1 (Homo sapiens, UniProt Q00613 1-529). To be noted: protein: recombinant; tags: N-terminal GST; chain copies: 3; dsDNA, one strand shown. The gist of the method: as §1
For a further experiment, the target named is T2, SPIC (Homo sapiens, UniProt Q8N5J4 1-248).
T2 sequence: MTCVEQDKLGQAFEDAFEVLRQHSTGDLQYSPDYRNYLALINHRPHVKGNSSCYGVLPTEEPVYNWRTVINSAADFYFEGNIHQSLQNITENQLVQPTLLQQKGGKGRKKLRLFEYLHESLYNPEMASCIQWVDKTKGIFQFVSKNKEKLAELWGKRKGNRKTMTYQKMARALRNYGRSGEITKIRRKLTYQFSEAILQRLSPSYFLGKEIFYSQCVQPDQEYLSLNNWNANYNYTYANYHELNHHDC
To be noted: protein: recombinant; tags: N-terminal GST; dsDNA, one strand shown. The gist of the method: as §1

The next experiment concerns the target ELF4 (Homo sapiens, UniProt Q99607 1-663). The conditions noted are these: protein: recombinant; tags: N-terminal GST; dsDNA, one strand shown. Summed up:
as §1

The next experiment has as its target T3, ELK4 (Homo sapiens, UniProt P28324-2 1-405).
T3 sequence: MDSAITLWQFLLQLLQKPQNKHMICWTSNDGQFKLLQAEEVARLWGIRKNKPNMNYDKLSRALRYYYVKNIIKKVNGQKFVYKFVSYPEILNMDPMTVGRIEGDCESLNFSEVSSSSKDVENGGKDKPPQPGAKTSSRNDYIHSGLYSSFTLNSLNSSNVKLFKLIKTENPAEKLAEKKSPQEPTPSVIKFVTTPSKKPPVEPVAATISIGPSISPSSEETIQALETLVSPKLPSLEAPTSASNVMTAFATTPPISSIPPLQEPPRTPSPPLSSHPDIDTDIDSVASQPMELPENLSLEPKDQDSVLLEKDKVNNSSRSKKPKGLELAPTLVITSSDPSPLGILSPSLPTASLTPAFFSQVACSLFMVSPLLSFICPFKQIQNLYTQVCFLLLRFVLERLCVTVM
To be noted: protein: recombinant; tags: N-terminal GST; dsDNA, one strand shown. Summed up:
as §1

In a further experiment the target is T4, ETV2 (Homo sapiens, UniProt O00321 1-342).
T4 sequence: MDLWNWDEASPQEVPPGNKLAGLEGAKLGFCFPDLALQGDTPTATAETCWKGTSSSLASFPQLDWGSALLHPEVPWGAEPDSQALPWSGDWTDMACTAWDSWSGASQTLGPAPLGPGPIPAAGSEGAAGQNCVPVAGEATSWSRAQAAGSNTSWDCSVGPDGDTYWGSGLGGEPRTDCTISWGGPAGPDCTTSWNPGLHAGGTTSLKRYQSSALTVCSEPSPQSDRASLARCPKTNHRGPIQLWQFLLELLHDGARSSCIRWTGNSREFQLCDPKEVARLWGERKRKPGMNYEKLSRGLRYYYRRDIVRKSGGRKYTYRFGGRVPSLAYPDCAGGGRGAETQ
To be noted: protein: recombinant; tags: N-terminal GST; dsDNA, one strand shown. Summed up: as §1

The target of a further experiment is T5, ELF3 (Homo sapiens, UniProt P78545 1-371).
T5 sequence: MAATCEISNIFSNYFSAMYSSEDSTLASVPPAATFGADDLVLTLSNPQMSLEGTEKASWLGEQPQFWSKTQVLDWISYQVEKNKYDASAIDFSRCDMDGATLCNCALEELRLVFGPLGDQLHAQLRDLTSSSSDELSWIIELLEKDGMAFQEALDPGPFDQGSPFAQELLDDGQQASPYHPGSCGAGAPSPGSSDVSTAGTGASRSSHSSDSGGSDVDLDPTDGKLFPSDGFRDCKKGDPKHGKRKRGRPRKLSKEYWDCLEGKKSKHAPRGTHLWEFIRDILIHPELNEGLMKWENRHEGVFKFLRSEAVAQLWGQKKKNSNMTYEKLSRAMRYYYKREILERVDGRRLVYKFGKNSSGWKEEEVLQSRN
To be noted: protein: recombinant; tags: N-terminal GST; dsDNA, one strand shown. Summed up: as §1

The target in a further experiment is CRX (Homo sapiens, UniProt O43186 1-299). The conditions noted are these: protein: recombinant; tags: N-terminal GST; dsDNA, one strand shown. The gist of the method:
as §1

Another experiment has as its target ETV1 (Homo sapiens, UniProt P50549 1-477). The conditions noted are these: protein: recombinant; tags: N-terminal GST; dsDNA, one strand shown. The gist of the method: as §1
For a further experiment, the target named is T6, ERF (Homo sapiens, UniProt P50548 1-548).
T6 sequence: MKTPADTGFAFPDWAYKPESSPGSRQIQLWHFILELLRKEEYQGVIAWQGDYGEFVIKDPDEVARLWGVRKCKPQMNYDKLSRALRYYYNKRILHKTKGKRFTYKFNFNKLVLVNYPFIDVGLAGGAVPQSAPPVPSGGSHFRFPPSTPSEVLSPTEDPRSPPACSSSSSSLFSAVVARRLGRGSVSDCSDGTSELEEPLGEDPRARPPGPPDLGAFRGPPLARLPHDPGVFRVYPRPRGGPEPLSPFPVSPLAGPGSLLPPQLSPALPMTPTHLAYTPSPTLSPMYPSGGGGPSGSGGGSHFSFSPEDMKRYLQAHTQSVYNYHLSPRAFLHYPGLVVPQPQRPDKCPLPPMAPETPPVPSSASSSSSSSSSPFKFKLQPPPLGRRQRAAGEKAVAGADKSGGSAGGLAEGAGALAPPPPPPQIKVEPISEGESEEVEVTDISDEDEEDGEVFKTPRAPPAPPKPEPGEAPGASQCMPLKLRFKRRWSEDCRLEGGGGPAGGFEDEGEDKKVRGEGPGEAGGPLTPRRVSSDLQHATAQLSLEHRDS
The conditions noted are these: protein: recombinant; tags: N-terminal GST; dsDNA, one strand shown. The gist of the method:
as §1

The next experiment deals with T7, ETV3L (Homo sapiens, UniProt Q6ZN32 1-361).
T7 sequence: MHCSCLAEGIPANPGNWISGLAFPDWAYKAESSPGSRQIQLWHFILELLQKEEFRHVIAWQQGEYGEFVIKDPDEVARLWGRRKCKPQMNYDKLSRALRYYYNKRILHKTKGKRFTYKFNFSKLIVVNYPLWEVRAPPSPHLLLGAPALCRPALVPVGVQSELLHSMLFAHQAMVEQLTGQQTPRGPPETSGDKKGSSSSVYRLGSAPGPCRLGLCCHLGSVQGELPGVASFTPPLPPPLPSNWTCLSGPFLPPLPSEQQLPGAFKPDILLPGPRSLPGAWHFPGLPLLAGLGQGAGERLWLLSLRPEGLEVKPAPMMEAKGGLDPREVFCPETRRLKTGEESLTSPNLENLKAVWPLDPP
To be noted: protein: recombinant; tags: N-terminal GST; dsDNA, one strand shown. Summed up: as §1

The target in the next experiment is T8, ETS2 (Homo sapiens, UniProt P15036 1-469).
T8 sequence: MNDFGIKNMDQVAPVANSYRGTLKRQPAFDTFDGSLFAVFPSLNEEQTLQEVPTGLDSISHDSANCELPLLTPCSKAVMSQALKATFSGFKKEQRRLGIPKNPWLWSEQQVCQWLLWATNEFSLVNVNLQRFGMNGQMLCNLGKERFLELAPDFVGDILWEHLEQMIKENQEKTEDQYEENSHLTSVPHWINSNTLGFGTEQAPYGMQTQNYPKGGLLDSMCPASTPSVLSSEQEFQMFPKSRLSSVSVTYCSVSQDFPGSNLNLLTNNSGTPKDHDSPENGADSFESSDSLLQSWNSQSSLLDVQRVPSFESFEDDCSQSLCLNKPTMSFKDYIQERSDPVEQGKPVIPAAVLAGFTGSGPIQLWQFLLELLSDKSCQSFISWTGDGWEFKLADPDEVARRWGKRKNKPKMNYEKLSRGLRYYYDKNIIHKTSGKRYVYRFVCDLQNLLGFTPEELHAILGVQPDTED
To be noted: protein: recombinant; tags: N-terminal GST; dsDNA, one strand shown. Summed up: as §1

The next experiment deals with T9, SPDEF (Homo sapiens, UniProt O95238 1-335).
T9 sequence: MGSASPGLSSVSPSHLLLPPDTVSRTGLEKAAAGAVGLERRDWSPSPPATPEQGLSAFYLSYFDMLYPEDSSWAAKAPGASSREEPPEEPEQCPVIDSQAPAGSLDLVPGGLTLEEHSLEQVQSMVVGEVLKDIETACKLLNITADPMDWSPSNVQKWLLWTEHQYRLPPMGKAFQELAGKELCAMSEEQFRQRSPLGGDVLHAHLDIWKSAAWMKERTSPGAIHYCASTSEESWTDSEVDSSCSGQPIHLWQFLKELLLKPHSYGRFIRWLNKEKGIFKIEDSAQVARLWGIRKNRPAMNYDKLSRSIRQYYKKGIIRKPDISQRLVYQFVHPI
To be noted: protein: recombinant; tags: N-terminal GST; dsDNA, one strand shown. Summed up: as §1

In the next experiment the target is T10, ETV7 (Homo sapiens, UniProt Q9Y603 1-341).
T10 sequence: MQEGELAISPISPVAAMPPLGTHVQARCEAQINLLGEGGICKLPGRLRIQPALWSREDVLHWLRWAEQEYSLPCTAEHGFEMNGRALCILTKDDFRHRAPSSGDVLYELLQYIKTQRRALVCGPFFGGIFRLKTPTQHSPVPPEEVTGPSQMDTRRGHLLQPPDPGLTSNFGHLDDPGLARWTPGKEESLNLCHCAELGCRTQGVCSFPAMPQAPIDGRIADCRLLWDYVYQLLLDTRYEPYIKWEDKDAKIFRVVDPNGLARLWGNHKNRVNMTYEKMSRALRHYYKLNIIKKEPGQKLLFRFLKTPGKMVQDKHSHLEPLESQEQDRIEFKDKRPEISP
To be noted: protein: recombinant; tags: N-terminal GST; dsDNA, one strand shown. Summed up: as §1

A further experiment addresses T11, ELF5 (Homo sapiens, UniProt Q9UKW6-2 1-255).
T11 sequence: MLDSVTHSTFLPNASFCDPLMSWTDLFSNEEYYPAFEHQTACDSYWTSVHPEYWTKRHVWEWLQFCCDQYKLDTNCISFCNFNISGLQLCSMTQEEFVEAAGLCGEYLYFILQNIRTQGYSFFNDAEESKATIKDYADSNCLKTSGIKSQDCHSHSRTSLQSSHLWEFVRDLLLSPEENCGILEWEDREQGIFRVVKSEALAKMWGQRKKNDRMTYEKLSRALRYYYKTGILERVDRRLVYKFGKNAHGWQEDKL
To be noted: protein: recombinant; tags: N-terminal GST; dsDNA, one strand shown. The gist of the method: as §1

The next experiment deals with T12, ETV3 (Homo sapiens, UniProt P41162-2 1-143).
T12 sequence: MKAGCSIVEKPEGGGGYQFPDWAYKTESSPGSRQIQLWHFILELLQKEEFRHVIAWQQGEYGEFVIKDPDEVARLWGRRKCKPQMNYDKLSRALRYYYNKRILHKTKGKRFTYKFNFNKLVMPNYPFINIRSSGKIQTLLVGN
To be noted: protein: recombinant; tags: N-terminal GST; dsDNA, one strand shown. Summed up: as §1

In a further experiment the target is ETV6 (Homo sapiens, UniProt P41212 1-452). To be noted: protein: recombinant; tags: N-terminal GST; dsDNA, one strand shown. Summed up: as §1
ETV6, sequence (P41212 whole entry): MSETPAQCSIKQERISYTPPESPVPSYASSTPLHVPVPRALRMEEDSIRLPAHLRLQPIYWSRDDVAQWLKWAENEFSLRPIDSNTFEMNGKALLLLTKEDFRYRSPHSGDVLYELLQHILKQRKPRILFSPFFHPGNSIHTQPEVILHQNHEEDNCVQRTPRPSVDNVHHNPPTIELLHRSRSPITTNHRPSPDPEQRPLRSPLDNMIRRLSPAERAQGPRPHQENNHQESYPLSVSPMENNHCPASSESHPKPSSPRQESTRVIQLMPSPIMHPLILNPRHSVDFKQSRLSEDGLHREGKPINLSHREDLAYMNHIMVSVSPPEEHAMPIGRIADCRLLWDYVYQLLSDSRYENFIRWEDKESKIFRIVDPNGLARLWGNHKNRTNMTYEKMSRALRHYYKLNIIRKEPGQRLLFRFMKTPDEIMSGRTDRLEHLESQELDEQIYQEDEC

ELF4, sequence (Q99607 whole entry): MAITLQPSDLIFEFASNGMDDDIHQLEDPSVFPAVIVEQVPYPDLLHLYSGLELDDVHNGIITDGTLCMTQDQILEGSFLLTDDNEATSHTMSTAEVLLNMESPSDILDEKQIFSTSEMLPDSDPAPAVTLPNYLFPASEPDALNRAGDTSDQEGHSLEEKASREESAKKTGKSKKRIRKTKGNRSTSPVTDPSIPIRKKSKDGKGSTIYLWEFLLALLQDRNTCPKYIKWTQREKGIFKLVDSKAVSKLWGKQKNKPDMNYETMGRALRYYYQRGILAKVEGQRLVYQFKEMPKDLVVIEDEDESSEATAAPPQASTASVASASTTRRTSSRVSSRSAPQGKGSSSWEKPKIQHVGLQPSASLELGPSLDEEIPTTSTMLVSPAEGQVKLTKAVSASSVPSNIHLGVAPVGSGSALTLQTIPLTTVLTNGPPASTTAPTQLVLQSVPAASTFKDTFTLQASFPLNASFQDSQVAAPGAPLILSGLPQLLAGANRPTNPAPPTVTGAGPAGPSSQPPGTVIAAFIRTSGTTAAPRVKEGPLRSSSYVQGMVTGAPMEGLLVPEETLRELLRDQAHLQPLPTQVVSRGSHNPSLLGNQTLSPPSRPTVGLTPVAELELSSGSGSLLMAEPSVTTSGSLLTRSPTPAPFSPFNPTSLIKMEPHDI
HSF1, sequence (Q00613 whole entry): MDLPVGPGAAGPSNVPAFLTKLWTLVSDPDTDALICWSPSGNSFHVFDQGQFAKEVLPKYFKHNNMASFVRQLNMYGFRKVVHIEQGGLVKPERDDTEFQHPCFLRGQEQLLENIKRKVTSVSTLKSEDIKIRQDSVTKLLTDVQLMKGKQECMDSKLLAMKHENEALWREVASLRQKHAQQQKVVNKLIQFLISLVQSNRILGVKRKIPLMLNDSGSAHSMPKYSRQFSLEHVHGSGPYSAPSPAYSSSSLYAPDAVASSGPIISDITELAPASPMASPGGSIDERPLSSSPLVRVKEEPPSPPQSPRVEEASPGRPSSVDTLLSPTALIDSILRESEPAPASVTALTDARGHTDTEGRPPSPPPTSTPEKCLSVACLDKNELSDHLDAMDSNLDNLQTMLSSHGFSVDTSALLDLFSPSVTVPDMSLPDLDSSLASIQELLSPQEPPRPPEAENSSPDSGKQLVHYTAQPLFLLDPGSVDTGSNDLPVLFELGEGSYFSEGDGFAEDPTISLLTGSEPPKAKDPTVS
CRX, sequence (O43186 whole entry): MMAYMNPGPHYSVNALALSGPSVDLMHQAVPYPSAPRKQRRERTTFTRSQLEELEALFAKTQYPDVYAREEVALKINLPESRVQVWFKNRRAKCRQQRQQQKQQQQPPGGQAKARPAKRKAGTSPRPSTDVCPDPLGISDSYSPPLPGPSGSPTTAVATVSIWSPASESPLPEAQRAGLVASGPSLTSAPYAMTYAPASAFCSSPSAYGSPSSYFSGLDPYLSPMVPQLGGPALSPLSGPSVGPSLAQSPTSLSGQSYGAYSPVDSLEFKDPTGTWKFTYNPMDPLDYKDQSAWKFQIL
ETV1, sequence (P50549 whole entry): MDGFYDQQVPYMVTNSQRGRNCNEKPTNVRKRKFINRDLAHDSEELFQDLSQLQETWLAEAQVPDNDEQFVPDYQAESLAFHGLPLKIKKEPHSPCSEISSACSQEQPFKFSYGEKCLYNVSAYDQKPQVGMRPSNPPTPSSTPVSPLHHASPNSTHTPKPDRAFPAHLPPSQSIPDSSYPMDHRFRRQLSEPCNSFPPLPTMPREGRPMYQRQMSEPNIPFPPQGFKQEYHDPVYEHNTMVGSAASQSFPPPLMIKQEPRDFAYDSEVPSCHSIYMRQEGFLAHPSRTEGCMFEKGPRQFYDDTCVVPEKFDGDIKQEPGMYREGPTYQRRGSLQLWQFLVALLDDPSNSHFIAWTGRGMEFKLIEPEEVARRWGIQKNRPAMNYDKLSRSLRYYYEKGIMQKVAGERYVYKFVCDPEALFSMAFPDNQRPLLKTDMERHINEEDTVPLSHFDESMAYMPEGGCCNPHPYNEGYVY
ETV5, sequence (P41161 whole entry): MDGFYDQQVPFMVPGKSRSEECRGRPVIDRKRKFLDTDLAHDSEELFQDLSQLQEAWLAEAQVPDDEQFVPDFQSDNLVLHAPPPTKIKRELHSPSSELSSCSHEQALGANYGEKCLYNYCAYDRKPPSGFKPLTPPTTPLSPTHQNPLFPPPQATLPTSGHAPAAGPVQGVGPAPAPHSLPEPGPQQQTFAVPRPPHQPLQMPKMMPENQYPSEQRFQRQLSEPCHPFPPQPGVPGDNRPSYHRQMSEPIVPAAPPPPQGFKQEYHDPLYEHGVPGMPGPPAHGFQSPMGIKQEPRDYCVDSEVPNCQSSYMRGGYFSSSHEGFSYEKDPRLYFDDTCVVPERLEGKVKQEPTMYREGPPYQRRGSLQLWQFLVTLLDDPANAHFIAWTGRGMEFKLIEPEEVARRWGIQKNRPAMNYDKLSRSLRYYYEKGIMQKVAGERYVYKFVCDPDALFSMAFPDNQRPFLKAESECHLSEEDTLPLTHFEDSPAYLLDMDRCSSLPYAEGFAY

For the sequence ATGTAA, the binding signal with FEV was 1.2 fold enrichment (6-mer frequency, TF over GST control); with ETV5, 1.24 fold enrichment (6-mer frequency, TF over GST control); in the experiment with HSF1, 1.28 fold enrichment (6-mer frequency, TF over GST control); with SPIC, 1.17 fold enrichment (6-mer frequency, TF over GST control); with ELF4, 1.23 fold enrichment (6-mer frequency, TF over GST control); with ELK4, 1.28 fold enrichment (6-mer frequency, TF over GST control). In addition, the binding signal is 1.15 fold enrichment (6-mer frequency, TF over GST control) with ETV2; 1.39 fold enrichment (6-mer frequency, TF over GST control) with ELF3; 1.41 fold enrichment (6-mer frequency, TF over GST control) with CRX; 1.27 fold enrichment (6-mer frequency, TF over GST control) in the experiment with ETV1; 1.18 fold enrichment (6-mer frequency, TF over GST control) with ERF; 1.26 fold enrichment (6-mer frequency, TF over GST control) in the experiment with ETV3L. Moreover, the binding signal with ETS2 is 1.37 fold enrichment (6-mer frequency, TF over GST control); with SPDEF, 1.32 fold enrichment (6-mer frequency, TF over GST control); with ETV7 it was 1.26 fold enrichment (6-mer frequency, TF over GST control); with ELF5, 1.3 fold enrichment (6-mer frequency, TF over GST control); with ETV3 it was 1.32 fold enrichment (6-mer frequency, TF over GST control); with ETV6, 1.3 fold enrichment (6-mer frequency, TF over GST control).
